Experimental data published in the OligoGym collection.

target: STARD3; test: pooled miR-30 sensor sort-seq; sequence = guide strand; details: shRNA
Further: reference of the scale not given here.

Sequence	sensor-assay potency score (higher = more potent)
TTGACAATGAGGAATGCACTGG	0.205
TTCAGGATAAACGTCTTGCCGT	-0.566
TTAAGAATCCAGACAAAGGTGC	-0.169
TTGTTCCACAGCACCATCCTCT	-0.73

target: STAT5B; test: as above; details: shRNA

Sequence	sensor-assay potency score (higher = more potent)
TTCTCAATGATGAACGTGCTGG	-0.64
TAACTCATTCTCTGTGTCCTGC	0.72
TTCTGAGTCACTGAATCTCAGG	-1.25
TATACTTCATCTTTTGGCCGAT	-0.0426
TAACACTTCCATCACACCGTCA	-0.288
TTTAACACTTCCATCACACCGT	0.122
TTGGCTTCTCGGACCAACCTCT	-0.339
TTGTTCAAGATCTCGCCACTGT	0.132
TTGACTTGAAAAACCAGCTCAT	0.235
TTTAGCAGTAGCAGACTCGCAG	0.175
TTAACACTTCCATCACACCGTC	-0.414
TTAGCAGTAGCAGACTCGCAGG	-0.797

target: STK11; test: as above; details: shRNA

Sequence	sensor-assay potency score (higher = more potent)
TTCGTTGTATAACACATCCACC	-1.02
TTTCTGCTTCTCTTCGTTGTAT	0.0401
TATAACACATCCACCAGCTGGA	0.528
ATCAGCTGACAGAAGTACCCGT	-0.0103
TTCGCAACTTCTTCTTCTTGAG	-0.46
TTTTTGTGCCGTAACCTCCTCA	0.218
TTCTTCTTGAGGATCTTGACGG	-0.484
TCGCAACTTCTTCTTCTTGAGG	-1.45
TCAGCTGACAGAAGTACCCGTG	0.17
TAACACATCCACCAGCTGGATG	-1.1
TCTTCTTGAGGATCTTGACGGC	-0.46
TACATTTTCTGCTTCTCTTCGT	0.646

target: STK24; test: as above; details: shRNA

Sequence	sensor-assay potency score (higher = more potent)
TTCTAATAGATCTAGTGCGGAG	-0.878
TCTCGGATTGTGAAGATCCAGT	-1.01
TAATTGTAGATAAACACTGAGA	-0.826
TGGACTGTCACACTGACTCAGC	-1.39
TATACAAATCTGTACACCCATC	-1.31
TTTCCTTCCAACGTCGGTGGGT	0.554
TAATATAGTAGCGATCTGGGTT	0.44
TTTCATCTTATTTCTGTCCAAG	-0.728
TTGTGCTTCAATAACTCCTTAG	-0.488
TACATATGGACTGTCACACTGA	0.632
TTTCTCTTAATATAGTAGCGAT	-0.861
